The values below come from PubChem BioAssay (EPA / NIEHS).

Results filed as inconclusive are left out. Calls of active or inactive are those of the source. Rule for the calls: active = hit-call score of the fitted dose curve at least 0.9, where 1 is the maximum; inconclusive = response in the unintended direction; inactive = score below 0.9.

The term AC50 denotes the midpoint of the concentration-response curve, whichever way the signal moves.

Chain of human CYP2C9, CYP2C9 (gene 1559) (P11712 whole entry, looked up): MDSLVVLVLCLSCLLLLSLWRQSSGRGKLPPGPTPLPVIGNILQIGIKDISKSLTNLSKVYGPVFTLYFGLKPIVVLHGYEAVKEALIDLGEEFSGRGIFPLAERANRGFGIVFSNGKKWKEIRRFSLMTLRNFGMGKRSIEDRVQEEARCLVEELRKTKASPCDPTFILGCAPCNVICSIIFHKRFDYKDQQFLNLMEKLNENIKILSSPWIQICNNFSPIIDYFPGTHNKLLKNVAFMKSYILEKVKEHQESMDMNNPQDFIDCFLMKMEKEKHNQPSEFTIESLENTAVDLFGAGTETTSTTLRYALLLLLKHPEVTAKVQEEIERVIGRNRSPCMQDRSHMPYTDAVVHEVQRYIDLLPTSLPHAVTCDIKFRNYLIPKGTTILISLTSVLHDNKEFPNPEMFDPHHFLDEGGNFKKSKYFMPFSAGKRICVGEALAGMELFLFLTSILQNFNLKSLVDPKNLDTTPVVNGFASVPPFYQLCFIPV

The assay deals with human CYP2C9, CYP2C9 (gene 1559) (UniProt P11712). As to the kind of experiment: NVS_ADME_hCYP2C9: NovaScreen (NVS) CYP450-related Enzyme Activity (ADME) Assay for human CYP2C9 (AID 2283108). In outline:
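Cell-free assay of recombinant human CYP2C9 produced in Sf9 cells, with enzyme activity read by fluorescence intensity 0.75 h after compound addition. Loss of signal versus an acetonitrile negative control indicates inhibition. Primary screen used 10 uM in duplicate; actives were retested in concentration series.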
On to `[Cl-].[Cl-].[Hg+2]`, for which the AC50 was 3.68 µM (active).

Regarding `CCOC(=O)[C@]1(c2ccccc2)Oc2ccccc2[C@@H]1N`, the AC50 was 5.79 µM (active).

`CCCCCCCCn1sccc1=O`: the AC50 is 7.51 µM (active).

`O=[N+]([O-])C(Br)(CO)CO`: the AC50 is 3.26 µM (active).

For `CC(C)(C)C(O)(CCc1ccc(Cl)cc1)Cn1cncn1` (centres undefined), the AC50 was 6 µM (active).

On to `ClCCOCCCl`, for which the AC50 is 15 µM (active).

On to `Oc1ccc2ccc3cccc4ccc1c2c34`, for which the half-maximal activity concentration (AC50) is 2.53 µM (active).

With `CC(C)(O)c1cnn2c(-c3ccc(F)c(-c4c(F)cccc4C#N)c3)cnc2n1`, the AC50 is 2.24 µM (active).

For the molecule `CCNS(=O)(=O)C(F)(F)C(F)(F)C(F)(F)C(F)(F)C(F)(F)C(F)(F)C(F)(F)C(F)(F)F`, the AC50 was 0.226 µM (active).

`Cc1cc(N=Nc2ccccc2C)ccc1N`: the AC50 is 4.5 µM (active).

Turning to `Nc1ccc(N=Nc2ccccc2)cc1`, the AC50 was 7.26 µM (active).

`CCC12COCN1COC2`: the concentration at half-maximal activity (AC50) was 3.73 µM (active).

For the molecule `COP(=S)(OC)SCN1C(=O)c2ccccc2C1=O`, the half-maximal activity concentration (AC50) was 4.74 µM (active).

As to `CS(=O)(=O)NC(=O)c1cc(Oc2ccc(C(F)(F)F)cc2Cl)ccc1[N+](=O)[O-]`, the concentration at half-maximal activity (AC50) was 6.1 µM (active).
